In the antibiotic and cytotoxicity screens of Wong et al. (2023):
Hit rate of the full screen: of about 39,000 compounds, about 1,500 (3.8%) were called active. Many of the other results were omitted from the sample, so actives are more common in it than they were.

System: HSkMC (human skeletal muscle cells)
Assay: cytotoxicity call (relative viability < 0.9)
Settings: 10 µM

Row | SMILES | cytotoxicity call
1 | O=C(N[C@@H]1C=C[C@@H](CC(=O)N2CCOCC2)O[C@@H]1CO)c1ccc2c(c1)OCO2 | inactive
2 | Cc1ccc(S(=O)(=O)N(C)C[C@H]2OCCCC[C@@H](C)Oc3ccc(NC(=O)Nc4ccc(F)cc4)cc3C(=O)N([C@@H](C)CO)C[C@H]2C)cc1 | inactive
3 | CCc1nc2ccc(C(=O)Nc3cc(-c4ccccc4)ccc3OC)cn2c1N(CCN(C)C)CC1CC1 | inactive
4 | C[C@H]1CCCCO[C@H](CN(C)C(=O)C2CCCCC2)[C@@H](C)CN([C@@H](C)CO)C(=O)c2cc(NS(=O)(=O)c3cccs3)ccc2O1 | inactive
5 | COc1ccc([Si](C)(C)[C@H]2[C@H](CC(=O)N(CCO)Cc3ccccc3)O[C@@]3(C(=O)N(C)c4c(Br)cc(C)cc43)[C@@H]2C)cc1 | inactive
6 | Cc1cc(C)c2c(c1)[C@@H](N(Cc1cc(C(F)(F)F)cc(C(F)(F)F)c1)c1nnn(C)n1)CCCN2C[C@H]1CC[C@H](C(=O)O)CC1 | active
7 | C[C@@H]1CN([C@H](C)CO)C(=O)Cc2cc(NS(=O)(=O)c3cn(C)cn3)ccc2O[C@H]1CN(C)CC1CC1 | inactive
8 | C[C@@H]1CN([C@@H](C)CO)C(=O)Cc2cc(NC(=O)Nc3ccc(C(F)(F)F)cc3)ccc2O[C@H]1CN(C)Cc1ccc(C(F)(F)F)cc1 | active
9 | C=CCOC(=O)[C@H]1[C@@H]2C(=O)O[C@@H](c3ccccc3)[C@@H](c3ccccc3)N2[C@@H](c2ccc(OCCOC(=O)[C@@H]3C[C@@H]4C(=O)N[C@@H](CCCCNC(C)=O)C(=O)N4[C@@H]3c3ccc(O)cc3)cc2)[C@]12C(=O)Nc1ccccc12 | inactive
10 | C[C@H](CO)N1C[C@H](C)[C@H](CN(C)C(=O)c2ccccc2)OCCCC[C@H](C)Oc2ccc(NC(=O)NC3CCCCC3)cc2C1=O | inactive
11 | Cc1c(CN2CCC(Nc3ncnc4sc(CC(F)(F)F)cc34)CC2)ccc2c1cc(C#N)n2Cc1cn[nH]c1 | active
12 | COc1ccc(S(=O)(=O)N(C)C[C@H]2Oc3ccc(NC(=O)Nc4cccc5ccccc45)cc3C(=O)N([C@@H](C)CO)C[C@@H]2C)cc1 | inactive
13 | C1CCC(C(C[C@H]2CCCCN2)C2CCCCC2)CC1 | inactive
14 | COC(=O)c1c2oc(c1C(=O)OC)C(=O)N[C@@H](Cc1ccccc1)Cn1cc(nn1)[C@@H](Cc1ccccc1)NC(=O)N[C@H](CO)CC2 | inactive
15 | CC1CCC2(OC1)OC1CC3C4CCC5CC(O)CCC5(C)C4CCC3(C)C1C2C (configuration not stated) | inactive
16 | COc1ccc(COC[C@@]23Oc4ccccc4[C@@H](NC(=S)N2C)[C@@H]3CO[Si](C)(C)C(C)(C)C)cc1 | inactive
17 | C[C@@H]1CCCCO[C@H](CN(C)C(=O)Nc2ccc(C(F)(F)F)cc2)[C@@H](C)CN([C@@H](C)CO)C(=O)c2cc(NC(=O)CCC(F)(F)F)ccc2O1 | inactive
18 | C[C@@H]1CN([C@@H](C)CO)C(=O)c2cccc(NS(=O)(=O)c3ccc(F)cc3)c2O[C@H]1CN(C)S(=O)(=O)c1ccc(F)cc1 | inactive
19 | O[C@@H](COc1cccc2ncccc12)CN1CCN([C@@H]2c3ccccc3[C@@H]3[C@H](c4ccccc42)C3(F)F)CC1 | active
20 | C[C@H](CO)N1C[C@H](C)[C@@H](CN(C)S(=O)(=O)c2cccs2)Oc2ccc(NS(=O)(=O)c3ccc(F)cc3)cc2C1=O | inactive

Row | SMILES | cytotoxicity call
21 | C[C@@H]1CCCCO[C@H](CN(C)C(=O)Nc2cccc3ccccc23)[C@@H](C)CN([C@H](C)CO)C(=O)c2cc(NS(=O)(=O)c3ccc(Cl)cc3)ccc2O1 | active
22 | Cc1cc(C(=O)Nc2cccc3c2O[C@H](CN(C)S(=O)(=O)c2ccc(F)cc2)[C@@H](C)CN([C@H](C)CO)C3=O)n(C)n1 | inactive
23 | C[C@@H]1CN([C@H](C)CO)C(=O)c2cc(NC(=O)Nc3ccc(C(F)(F)F)cc3)ccc2O[C@H]1CN(C)S(=O)(=O)c1ccc(Cl)cc1 | inactive
24 | COc1ccccc1C#Cc1ccc2c(c1)O[C@H](CN(C)Cc1cccnc1)[C@H](C)CN([C@@H](C)CO)S2(=O)=O | inactive
25 | C=CCC[C@H](Cc1ccc(F)cc1)C(=O)OC[C@@H]1CCCN1C(=O)[C@@H](CC=C)CC(=O)N(CCO)Cc1ccccc1 | active
26 | CSc1ccc2c(c1)N(CCC1CCCCN1C)c1ccccc1S2.Cl (configuration not stated) | inactive
27 | Cc1noc(C)c1NC(=O)Nc1ccc2c(c1)CC(=O)N([C@@H](C)CO)C[C@@H](C)[C@@H](CN(C)Cc1ccc(Oc3ccccc3)cc1)O2 | inactive
28 | Cc1ccc(S(=O)(=O)Nc2ccc3c(c2)C(=O)N([C@H](C)CO)C[C@@H](C)[C@@H](CN(C)Cc2ccc(Cl)c(Cl)c2)O3)cc1 | active
29 | C[C@@H]1CN([C@@H](C)CO)C(=O)c2cc(NC(=O)Cc3ccccc3)ccc2O[C@H]1CN(C)Cc1ccc(Oc2ccccc2)cc1 | inactive
30 | C[C@@H]1CCCCO[C@H](CN(C)C(=O)c2ccccc2)[C@@H](C)CN([C@@H](C)CO)C(=O)c2cc(NS(=O)(=O)c3cccs3)ccc2O1 | inactive
31 | CCOC(=O)[C@H]1C/C=C/C[C@H](C(=O)OCC)C(=O)O[C@H]2[C@@H](OC)O[C@H](CO)[C@@H](OC(=O)Nc3ccc(OC)cc3)[C@@H]2OC1=O | inactive
32 | COc1ccc2cc3[n+](cc2c1OC)CCc1cc2c(cc1-3)OCO2.[Cl-] | inactive
33 | COc1ccc(NC(=O)Nc2ccc3c(c2)CC(=O)N([C@@H](C)CO)C[C@H](C)[C@H](CN(C)C(=O)Nc2cccc4ccccc24)O3)cc1 | inactive
34 | C[C@H]1CN([C@@H](C)CO)C(=O)c2cc(NC(=O)Nc3ccccc3)ccc2O[C@H]1CN(C)C(=O)Nc1ccc(C(F)(F)F)cc1 | inactive
35 | CC(C)=C[C@H]1[C@@H](c2nc3cc(Br)ccc3o2)C1(C)C | inactive
36 | C[C@@H]1CN([C@H](C)CO)C(=O)Cc2cc(NC(=O)Cn3cnnn3)ccc2O[C@H]1CN(C)S(=O)(=O)c1cccs1 | inactive
37 | C[C@@H]1CCCCO[C@@H](CN(C)CC2CCCCC2)[C@@H](C)CN([C@@H](C)CO)C(=O)c2cc(NC(=O)CCCN(C)C)ccc2O1 | inactive
38 | C[C@H]1CN([C@@H](C)CO)C(=O)Cc2cc(NC(=O)Nc3cccc4ccccc34)ccc2O[C@H]1CN(C)CC1CCCCC1 | active
39 | C[C@H]1CN([C@@H](C)CO)C(=O)c2cccc(NC(=O)c3cnccn3)c2O[C@@H]1CN(C)CC1CCCCC1 | inactive
40 | NC(=O)CC(N)=S | inactive

Row | SMILES | cytotoxicity call
41 | C[C@@H]1CN([C@@H](C)CO)C(=O)Cc2cc(NC(=O)Nc3ccc4c(c3)OCO4)ccc2O[C@H]1CN(C)Cc1ccc(-c2ccccc2)cc1 | inactive
42 | C[C@@H]1CCCCO[C@H](CN(C)C(=O)CCC(F)(F)F)[C@H](C)CN([C@@H](C)CO)C(=O)c2cc(NC(=O)Nc3ccc4c(c3)OCO4)ccc2O1 | inactive
43 | C[C@@H]1CCCCO[C@H](CN(C)Cc2ccccc2)[C@H](C)CN([C@@H](C)CO)C(=O)c2cc(NC(=O)c3ccccc3)ccc2O1 | inactive
44 | C[C@@H]1CN([C@H](C)CO)C(=O)Cc2cc(NC(=O)Nc3cccc4ccccc34)ccc2O[C@H]1CN(C)Cc1ccncc1 | inactive
45 | C[C@@H]1CCCCO[C@H](CN(C)C(=O)Nc2ccc3c(c2)OCO3)[C@@H](C)CN([C@@H](C)CO)C(=O)c2cc(NC(=O)CCC(F)(F)F)ccc2O1 | inactive
46 | C[C@@H]1CN([C@H](C)CO)C(=O)Cc2cc(NS(=O)(=O)c3ccc(Cl)cc3)ccc2O[C@@H]1CN(C)Cc1ccc(-c2ccccc2)cc1 | active
47 | C[C@H]1CN([C@@H](C)CO)C(=O)Cc2cc(NS(=O)(=O)c3ccc(Cl)cc3)ccc2O[C@H]1CN(C)C(=O)Nc1ccc(C(F)(F)F)cc1 | inactive
48 | C[C@@H]1CN([C@@H](C)CO)C(=O)c2cc(NS(C)(=O)=O)ccc2O[C@@H]1CN(C)Cc1ccc(C(=O)Nc2ccccc2N)cc1 | inactive
49 | O=C1CN(S(=O)(=O)Cc2ccccc2)C[C@@H]2[C@H](c3ccc(C#Cc4ccc(F)cc4)cc3)[C@@H](CO)N12 | inactive
50 | C/C=C/c1ccc2c(c1)O[C@H](CN(C)Cc1ccc(C(=O)O)cc1)[C@H](C)CN([C@@H](C)CO)S2(=O)=O | inactive
51 | C[C@H](CO)N1C[C@H](C)[C@@H](CN(C)Cc2ccncc2)Oc2c(NS(=O)(=O)c3ccccc3)cccc2C1=O | inactive
52 | C[C@@H]1CN([C@@H](C)CO)C(=O)c2cccc(NS(=O)(=O)c3ccc(F)cc3)c2O[C@H]1CN(C)S(=O)(=O)c1cccs1 | inactive
53 | C[C@H](CO)N1C[C@H](C)[C@@H](CN(C)Cc2ccc(Cl)c(Cl)c2)Oc2ccc(NS(=O)(=O)c3ccc(F)cc3)cc2CC1=O | inactive
54 | COc1cc(N2CCC(N(C)C)CC2)ccc1Nc1ncc(Cl)c(Nc2ccccc2P(C)(C)=O)n1 | active
55 | O=C(CN1CCOCC1)N[C@H]1CC[C@H](CCNC(=O)Nc2cc(F)ccc2F)O[C@H]1CO | inactive
56 | c1csc(CNc2ccc(NCc3cccs3)cc2)c1 | inactive
57 | CN1C2CCC1CC(OC(c1ccccc1)c1ccccc1)C2.CS(=O)(=O)O (configuration not stated) | inactive
58 | C[C@@H]1CCCCO[C@@H](CN(C)C(=O)c2ccccc2)[C@@H](C)CN([C@H](C)CO)C(=O)c2cc(NC(=O)Nc3ccc(F)cc3)ccc2O1 | inactive
59 | C[C@@H]1CCCCO[C@@H](CN(C)Cc2ccc(Cl)c(Cl)c2)[C@@H](C)CN([C@@H](C)CO)C(=O)c2cc(NC(=O)Cc3ccccc3)ccc2O1 | inactive
